In the library only some 4% were active in any assay of this set; here they are far more common.
Mtb betalactam: beta-lactam sensitization of Mtb H37Rv; inhibition, % at 25 µM; hit rate 0.27% among 330,000; M. tuberculosis H37Rv growth with meropenem, percent inhibition; call rule not given here;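 note: growth measured after seven days incubation then overnight dye step; 0% = bacteria only wells and 100% = bacteria with antibiotic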
GDH-TPI inh: inhibits GDH-TPI coupling enzymes, artifact for Mtb FBA screen; GDH-TPI coupled enzyme counterscreen, NADH absorbance; inhibition, % at 4.8 µM; hit rate 1.2% among 360,000; AID 588335; in the data active = inhibition above about 30%;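 note: 0% = DMSO wells and 100% = wells lacking the enzyme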
Mtb FBA inh: inhibits M. tuberculosis FBA enzyme; P9WQA3; purified M. tuberculosis FBA, fluorescence read-out; inhibition, % at 1 µM; hit rate 2.3% among 360,000; in the data active = inhibition above about 27%;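 note: 0% = vehicle and 100% = reference inhibitor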
Rv3671c protease: inhibits the M. tuberculosis serine protease Rv3671c | P9WHR9 | inhibition, % at 5.96 µM | hit rate 0.048% among 320,000; in the data active = inhibition above about 38%;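 note: extracellular domain of Rv3671c used as enzyme; 0% = enzyme with DMSO and 100% = no enzyme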
Target sequence (P9WHR9 whole entry, looked up, the tested form may be a part): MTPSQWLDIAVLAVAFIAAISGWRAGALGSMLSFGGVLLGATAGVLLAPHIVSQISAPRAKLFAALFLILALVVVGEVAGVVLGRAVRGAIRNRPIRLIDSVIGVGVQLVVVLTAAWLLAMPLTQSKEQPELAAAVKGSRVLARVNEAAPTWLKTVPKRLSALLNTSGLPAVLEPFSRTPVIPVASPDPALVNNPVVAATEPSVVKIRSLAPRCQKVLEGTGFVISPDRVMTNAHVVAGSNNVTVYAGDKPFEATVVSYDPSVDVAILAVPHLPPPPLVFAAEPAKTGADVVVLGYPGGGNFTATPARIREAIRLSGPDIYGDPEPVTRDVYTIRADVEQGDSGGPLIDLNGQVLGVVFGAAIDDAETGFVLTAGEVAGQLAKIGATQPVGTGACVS
UGM FP inh: blocks M. tuberculosis UGM enzyme. P9WIQ1. purified UGM, fluorescence polarization probe displacement. inhibition, % at 10 µM. hit rate 0.06% among 320,000. AID 504406; in the data active = inhibition above about 10%, passing the limit was not always enough; inconclusive = no clear call, values can overlap the other calls
RecA splice inh: inhibitors of M. tuberculosis RecA intein splicing | cell-free RecA intein splicing, fluorescence | inhibition, % (test concentration not listed) | hit rate 0.75% among 290,000 | P9WHJ3; in the data active = inhibition above about 30%; inconclusive = no clear call, values can overlap the other calls;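 note: 0% = vehicle wells and 100% = reference inhibitor control wells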
Numbers without * were called inactive.

For Cc1nn(-c2ccc(N3CCCCC3)nn2)c(C)c1CCC(=O)Nc1ccc(F)c(F)c1 the results were Mtb betalactam 7.7, GDH-TPI inh 7.1, Mtb FBA inh -0.9, Rv3671c protease -7.4, UGM FP inh 0.7 and RecA splice inh 2.0.
`CN(C)S(=O)(=O)c1cccc(-c2cn3cccnc3n2)c1` gave Mtb betalactam -5.8, GDH-TPI inh 6.1, Mtb FBA inh 173.0*, Rv3671c protease 3.1, UGM FP inh 0.4 and RecA splice inh -7.3.
`CN(C)/C=C/C(=O)c1ccc(N2CCN(c3ncc(C(F)(F)F)cc3Cl)CC2)cc1` gave Mtb betalactam 82.5, GDH-TPI inh 40.2*, Mtb FBA inh 1.7, Rv3671c protease -1.6, UGM FP inh 1.2 and RecA splice inh 5.7.
Screening O=C(O)c1cccc(-c2nc3ccccc3[nH]2)c1 returned Mtb betalactam -5.6, GDH-TPI inh 7.4, Mtb FBA inh 112.3*, Rv3671c protease 8.5, UGM FP inh 2.6 and RecA splice inh -3.4.
`COc1c(C=O)c2c(c(OC)c1OC)-c1ccc(OC)c(=O)cc1C(NC(C)=O)CC2` (stereo not drawn) gave GDH-TPI inh 31.9* and Mtb FBA inh 1.1.
Screening Cn1cc(Cl)c(C(=O)N/N=C/c2ccc3c4c(cccc24)CC3)n1 returned Mtb betalactam -7.4, GDH-TPI inh 35.9*, Mtb FBA inh 29.6*, Rv3671c protease -75.0, UGM FP inh -1.0 and RecA splice inh -2.6.
For Cc1c(NC(=S)N/N=C/C=C/c2ccccc2)c(=O)n(-c2ccccc2)n1C the results were Mtb betalactam 8.2, GDH-TPI inh 61.8*, Mtb FBA inh -0.1, Rv3671c protease 7.5, UGM FP inh 1.4 and RecA splice inh -1.8.
COc1ccc(OC)c(C2C(C(C)=O)=C(O)C(=O)N2c2ccc(O)cc2)c1 (stereo not drawn) was read as Mtb betalactam -15.8, GDH-TPI inh 23.3, Mtb FBA inh -1.3, Rv3671c protease -3.8, UGM FP inh 0.6 and RecA splice inh -2.1.
Screening O=C(NNS(=O)(=O)c1ccc(F)cc1)c1ccccc1F returned Mtb betalactam 7.8, GDH-TPI inh -16.8, Mtb FBA inh -3.4, Rv3671c protease 3.2, UGM FP inh -2.7 and RecA splice inh -3.4.
Screening CCCCN(C(=O)CSCc1c(C)noc1C)c1c(N)n(CCCC)c(=O)[nH]c1=O returned Mtb betalactam -5.3, GDH-TPI inh 4.3, Mtb FBA inh -3.0, Rv3671c protease -4.1, UGM FP inh 1.2 and RecA splice inh 0.0.
`CSc1nc2nc(Cl)c(Cl)nc2[nH]1` gave GDH-TPI inh 37.2* and Mtb FBA inh active.
For O=C(NCC(=O)N(Cc1cccs1)C(C(=O)NC1CCCC1)c1cccnc1)c1ccco1 (stereo not drawn) the results were Mtb betalactam -6.5, GDH-TPI inh -2.7, Mtb FBA inh 116.5*, Rv3671c protease -2.0, UGM FP inh 0.0 and RecA splice inh -0.9.
For O=C(N/N=C/c1ccc(-c2cccc(C(F)(F)F)c2)o1)c1ccccc1Br the results were Mtb betalactam 4.4, GDH-TPI inh 54.2*, Mtb FBA inh 1.8, Rv3671c protease -21.7, UGM FP inh 2.8 and RecA splice inh -3.6.
Screening COc1cc2nc(N(C)C)nc(N)c2cc1OC returned Mtb betalactam -1.4, GDH-TPI inh 10.3, Mtb FBA inh 79.8*, Rv3671c protease -5.5, UGM FP inh 0.6 and RecA splice inh 0.2.
For Clc1ccc2nc(-c3ccccc3)cn2c1 the results were Mtb betalactam -2.2, GDH-TPI inh 5.2, Mtb FBA inh 4.8, Rv3671c protease -1.6, UGM FP inh 0.4 and RecA splice inh 0.6.
O=C(COC(=O)c1ccc(O)cc1)Nc1ccc(Cl)cc1 was read as Mtb betalactam -4.0, Rv3671c protease 2.0, UGM FP inh 1.7 and RecA splice inh 3.8.
Screening CC(C)(C)c1cc(C(F)(F)F)c(C#N)c(=O)[nH]1 returned Mtb betalactam 1.5, GDH-TPI inh 5.0, Mtb FBA inh 119.5*, Rv3671c protease 2.0, UGM FP inh 2.2 and RecA splice inh 0.9.
`CCCCC(CC)Cn1c2nc3ccccc3nc2c2c(=N)oc(C)nc21` (stereo not drawn) gave RecA splice inh -7.7.
`CCOc1cccc(N)c1` gave Mtb betalactam 28.3, GDH-TPI inh -0.7, Mtb FBA inh -0.3, Rv3671c protease 1.1 and UGM FP inh 1.6.
For O=C(Cc1nc2ccccc2[nH]1)c1ccc(Br)cc1 the results were Mtb betalactam 0.6, GDH-TPI inh 31.6*, Mtb FBA inh 2.4, Rv3671c protease 2.2, UGM FP inh -1.2 and RecA splice inh -51.4.
For COc1ccc(/C=C/C(=O)Nc2cccc(C(C)=O)c2)cc1 the results were Mtb betalactam 2.5, GDH-TPI inh 33.3*, Mtb FBA inh -0.1, Rv3671c protease -3.8, UGM FP inh -0.8 and RecA splice inh 2.2.
`COc1ccc(-c2cc(=O)oc3cc(OCC(=O)NCC4CCC(C(=O)O)CC4)ccc23)cc1` (stereo not drawn) gave Mtb betalactam 0.3, GDH-TPI inh 33.3*, Mtb FBA inh 5.8, Rv3671c protease -3.9, UGM FP inh -0.3 and RecA splice inh 9.2.
For O=S(=O)(O)c1cc2oc(-c3ccccc3)nc2c2ccccc12 the results were Mtb betalactam -1.7, GDH-TPI inh 18.7, Mtb FBA inh active, Rv3671c protease 4.1, UGM FP inh 0.2 and RecA splice inh -0.7.
COc1ccc(/C=N/NC(=O)c2[nH]c3ccc(Cl)cc3c2-c2ccccc2)c(C(=O)O)c1OC was read as Mtb betalactam 2.6, GDH-TPI inh 30.9*, Mtb FBA inh 5.0, Rv3671c protease -28.6, UGM FP inh 0.1 and RecA splice inh -2.4.
`N#CC1(NC(=O)Cn2ncc(Cl)c(Cl)c2=O)CCCCC1` gave Mtb betalactam 74.4, GDH-TPI inh 3.5, Mtb FBA inh 1.4, Rv3671c protease 1.8 and UGM FP inh 0.3.
Oc1ccc(Br)cc1Cn1nnc2ccccc21 was read as Mtb betalactam 0.5, GDH-TPI inh 5.2, Mtb FBA inh 3.8, Rv3671c protease -7.6, UGM FP inh 0.9 and RecA splice inh 4.6.
Screening Cc1cccc2nc(-c3cccc(NC(=O)Cc4ccccc4)c3)cn12 returned Mtb betalactam -0.2, GDH-TPI inh 10.7, Mtb FBA inh 25.3, Rv3671c protease -13.2, UGM FP inh 1.0 and RecA splice inh 1.7.
For O=C(O)CCN1C(=O)C2C3C=CC(C3)C2C1=O (stereo not drawn) the results were Mtb betalactam -10.6, GDH-TPI inh 6.2, Mtb FBA inh 3.6, Rv3671c protease -4.2, UGM FP inh 3.5 and RecA splice inh -0.8.
Cc1ccc(-c2nc3nc4ccccc4nc3n2Cc2ccco2)cc1 was read as Mtb betalactam -4.7, GDH-TPI inh 46.0*, Mtb FBA inh 13.6, Rv3671c protease -0.5, UGM FP inh -0.4 and RecA splice inh 3.4.
Screening Cn1c(SCc2ccc(F)cc2Cl)nc2ccccc2c1=O returned Mtb betalactam -3.0, GDH-TPI inh -4.8, Mtb FBA inh 3.6, Rv3671c protease -3.1 and UGM FP inh -0.7.

Bioassay records as filed in PubChem.
